Screening results (PubChem)
Only some compounds are listed: those with a hit (about 6.3% of all), similar ones and a draw of the others.
Autofluor 339 = intrinsic fluorescence of library compounds, ex339/em460 – biochemical, MLSMR library, data from DPM-DC assay, artefact control, profiling panel | compound autofluorescence, ex339/em460 nm, NADH buffer; stronger effect = higher value; 1 = no-compound wells, NADH background | fluorescence fold increase at 10 µM | hit rate 5.5% among 65,000 | AID 709;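 active means at 10 µM, mean starting fluorescence two-fold or more over control wells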;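 further: signal is the first read of a kinetic run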
NADH coupling = inhibitors of enzymes used to reach an NAD/NADH endpoint; coupled PK/LDH NADH assays, four targets; IC50, µM (doses to about 10 µM), without a hit: at the highest dose inhibition; hit rate 0.02% among 65,000;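 active means single-dose screening hits from any of four coupled enzyme assays that gave an IC50 when retested across doses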;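 further: the DPM-DC format reads NADH fluorescence rather than 340 nm absorbance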
A340 absorber = compounds absorbing at 340 nm | 65,000 tested, under 10 active | compound absorbance at 340 nm, fold over control | fold change at 10 µM;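 active means at 10 µM dose, initial 340 nm absorbance at least 2 fold that of control wells; inactive means change under 2 fold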;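 further: initial absorbance extrapolated from kinetic A340 decline of NADH oxidation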
DPM-DC inhibit = blocks S. pneumoniae diphosphomevalonate decarboxylase. purified DPM-DC, PK/LDH coupled NADH fluorescence. calls only at 10 µM. hit rate 0.49% among 65,000. AID 556;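 active means the 320 compounds with the highest percent inhibition in the single-dose primary screen, excluding strongly autofluorescent ones, cut at about 32% in these data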;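 further: kinetic rate of NADH fluorescence loss reporting ADP formed by the decarboxylase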
MK inhibit = blocks S. pneumoniae mevalonate kinase; purified MK, PK/LDH-coupled NADH absorbance 340 nm; inhibition, % at 10 µM; hit rate 0.48% among 65,000;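 active means ranked among the strongest by inhibition in the single 10 µM screen, a fixed top-ranked set picked for dose follow-up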
PMK inhibit = S. pneumoniae PMK inhibition; inhibition, % at 10 µM; purified PMK, PK/LDH-coupled NADH absorbance 340 nm; hit rate 0.49% among 65,000;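 active means top-ranked compounds by inhibition in the single 10 µM screen, taking a fixed number of the strongest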;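 further: 0% = full reaction with DMSO carrier and 100% = background rate without enzyme reaction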
Starred values were filed as active, the others as inactive; i = inactive; · = not tested or not shown; + = active, no number.

SMILES | Autofluor 339 | NADH coupling | A340 absorber | DPM-DC inhibit | MK inhibit | PMK inhibit
Cc1ccc(S(=O)(=O)N2CCSC2c2ccco2)cc1 (stereo not drawn) | 1.1 | 8% | 1 | i | 2 | 21
Cc1nnc(SCc2ccccc2F)n1NCc1cccs1 | 1 | 4% | 1 | i | 7 | 8
Cc1cccc(-c2nc(C#N)c(N3CCCCCC3)o2)c1 | 3.8* | 7% | 1.1 | · | 8 | 6
Cc1cccc(-c2nnc3n2N=C(c2ccccc2Br)CS3)c1 | 1.1 | 4% | 1.1 | i | 4 | 8
CC1CC(C)CN(c2nc3c(c(=O)n(C)c(=O)n3C)n2CCSc2nc3ccccc3o2)C1 (stereo not drawn) | 1 | 6% | 1.1 | i | 6 | 13
COCCN(CCOC)c1cc(C)c(C#N)c2nc3ccccc3n12 | 3.8* | 10% | 1.1 | · | 6 | 13
COc1ccccc1-c1cc(C(=O)Nc2ccccc2SC)no1 | 2.8* | 15% | 1 | i | 5 | 11
CN(C)CCN(Cc1ccccc1)c1ccccn1 | 1 | 2% | 0.99 | i | 6 | 0
COc1ccc2nc3oc(C(=O)NCc4cccs4)cc3cc2c1 | 3.9* | 15% | 1 | + | 0 | 11
CCOC(=O)N1CCN(C(=O)Nc2ccc3nc(-c4ccccn4)c(-c4ccccn4)nc3c2)CC1 | 2.2* | 3% | 1.1 | · | 5 | 0
CCC(=O)Nc1ccc(NC(=O)CSc2nnnn2C(C)C)cc1 | 1 | 2% | 0.97 | i | 12 | 5
CCOC(=O)C(C)Sc1nc(-c2ccc(OC)cc2)nc2c1c(=O)n(C)c(=O)n2C (stereo not drawn) | 2.2* | 7% | 1.1 | · | 6 | 8
CCOc1ccc(-c2cc(C(=O)NCCCN3CCN(CC)CC3)c3ccccc3n2)cc1 | 5.2* | 4% | 1.1 | · | 0 | 8
CC1=C(C(=O)OCc2ccccc2)C(c2ccco2)C2=C(CC(C)(C)CC2=O)N1 (stereo not drawn) | 1.5 | 8% | 1.1 | i | 1 | 10
Cc1ccc(-c2cn3cccnc3n2)cc1NC(=O)c1c(-c2ccccc2Cl)noc1C | 5.2* | 5% | 1 | · | 0 | 10
CN(C)c1ccc(-c2nnn(CC(=O)N3c4ccccc4CCc4ccccc43)n2)cc1 | 2.6* | 0% | 1.1 | i | 0 | 0
COc1cc2c(cc1NC(=O)CN(C)Cc1nc3ccccc3c(=O)[nH]1)oc1ccccc12 | 1.1 | 5% | 1.1 | i | 2 | 13
COc1ccccc1C(=O)Nc1ccc2oc(-c3ccc(F)cc3)nc2c1 | 2.2* | 7% | 1.2 | · | 2 | 11
O=C(Nc1ccc2c(c1)C(=O)N(C1CCCCC1)C2=O)C1CCCO1 (stereo not drawn) | 2.5* | 2% | 1 | · | 7 | 1
Cc1ccc(N(CC(=O)NCc2ccc3c(c2)OCO3)S(=O)(=O)c2c(C)noc2C)cc1 | 1.1 | 3% | 1 | i | 6 | 4
CCOC(=O)N1CCN(C(=O)c2cnn3c(C(F)F)cc(-c4ccc(C)cc4)nc23)CC1 | 2.9* | 11% | 1.1 | i | 0 | 2
c1ccc(-n2nc3c(ccc4cnnc43)[nH]2)cc1 | 4* | 9% | 1 | · | 13 | 5
CCC(=O)Nc1cc(NC(=O)CSc2nnc(C(C)C)n2CC)ccc1C | 1.1 | 8% | 0.98 | i | 9 | 15
CC(=O)c1cccc(NC(=O)Nc2ccc3c(c2)N(C)C(=O)CS3)c1 | 1 | 4% | 1.1 | i | 4 | 0
COCCNC(=O)c1cc2c(=O)n3cccc(C)c3nc2n(Cc2ccncc2)c1=N | 3.9* | 7% | 1.1 | · | 0 | 13
SMILES | Autofluor 339 | NADH coupling | A340 absorber | DPM-DC inhibit | MK inhibit | PMK inhibit
N#Cc1nn(-c2ccccc2)nc1N1CCCCC1 | 5* | 6% | 1 | · | 0 | 12
CCC(Oc1ccccc1)C(=O)Nc1ccc(-c2nnc(-c3ccco3)o2)cc1 (stereo not drawn) | 2.8* | 15% | 1.1 | i | 12 | 3
Cc1cc(C)n(-c2nc(NCCO)c3c4c(sc3n2)CCCC4)n1 | 1.6 | 4% | 1.1 | i | 2 | 9
O=C1CC(N2CCN(S(=O)(=O)c3cccc(C(F)(F)F)c3)CC2)C(=O)N1Cc1ccccc1 (stereo not drawn) | 1 | 0% | 1 | i | 0 | 0
c1coc(C2Nc3ccccc3-c3nc4ccccc4n32)c1 (stereo not drawn) | 2.3* | 6% | 1.1 | · | 1 | 11
Cc1nc2c3c(-c4ccccc4)c(-c4ccccc4)oc3ncn2n1 | 2 | 5% | 1 | i | 0 | 15
COC(=O)C1=CN(C(C)C)C=C(C(=O)OC)C1c1cccc(OC)c1 | 2.2* | 4% | 1.1 | · | 4 | 4
COC(=O)c1ccc(C2CC(=O)NC3=C2C(=O)CCC3)cc1 (stereo not drawn) | 1.1 | 7% | 0.99 | i | 6 | 14
COc1ccc(CN2C(=O)c3ccccc3C2C(=O)NCC2CCCO2)c(OC)c1 (stereo not drawn) | 1.1 | 7% | 0.99 | i | 0 | 20
COCCSc1ccccc1C(=O)NCC1CCCO1 (stereo not drawn) | 1.2 | 2% | 1 | i | 5 | 2
COc1ccc(-c2cc3nc(C)c(CCC(=O)N4CCCCC4)c(C)n3n2)c(OC)c1 | 2 | 21% | 1.1 | i | 0 | 40*
CCN1CCN(Cc2c(O)c(Cl)cc3c(C)cc(=O)oc23)CC1 | 2.2* | 0% | 1.1 | · | 0 | 0
Cn1ncc2c(Nc3ccc(-c4ccccc4)cc3)ncnc21 | 3.1* | 16% | 1.1 | + | 0 | 13
N#Cc1nc(-c2ccc(OCc3ccc(Cl)cc3)cc2)oc1NCCCn1ccnc1 | 1.6 | 2% | 1.1 | i | 1 | 4
c1ccc(Cn2ncc3c2ncn2nc(-c4ccncc4)nc32)cc1 | 1 | 4% | 1.1 | i | 5 | 4
CCN=c1sc(C(=O)NCCc2ccccc2)cc(=O)n1CC | 1 | 8% | 1.1 | i | 0 | 25*
O=C(CN1CCN(c2ccccc2F)CC1)c1ccc2cc[nH]c2c1 | 2.1* | 2% | 1.1 | · | 1 | 2
C1CCC(OCCN2CCN(CCOC3CCCCC3)CC2)CC1 | 1.1 | 4% | 1.1 | i | 5 | 3
CCN(CC)c1ccc2c(C)c(CN3CCOCC3)c(=O)oc2c1 | 4.3* | 9% | 1.1 | · | 9 | 9
CN(C)CCNC(=O)C(C(=O)c1ccc(F)cc1)n1ccccc1=O (stereo not drawn) | 1.2 | 1% | 1 | i | 0 | 4
CCOc1ccc(-c2nc3n(c(=O)c2C#N)CCCS3)cc1 | 2.8* | 14% | 1.1 | i | 11 | 8
COc1ccccc1CN(Cc1ccco1)S(=O)(=O)c1ccc(-n2cnnn2)c(OC)c1 | 1.2 | 2% | 1 | i | 4 | 2
Cc1ccccc1-c1nc2cc(N)ccc2o1 | 3.1* | 18% | 1 | + | 9 | 11
